Source: the supplement of paper PMC8975748
Where a name gives a salt, the structure may show the parent alone. ± gives the standard deviation of the averaged measurements.

How the values were obtained:
[1] = tested on: Saccharomyces cerevisiae BY4741 SeMeCo community; assay: mean cell size (pixel area) (pixels); higher = larger cells; details: 10 µM; 24 h; SM minimal medium
Summary of the method: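 Mean cell pixel area per well was determined by automated confocal microscopy with Harmony analysis of paraformaldehyde-fixed cells. The cells, a Saccharomyces cerevisiae BY4741 community of four plasmids that each complement one auxotrophy and carry a fluorescent marker, were incubated for 24 h with drug at a final 10 µM in SM medium in 384-well plates. Numbers are averaged over 3 replicates. Same SeMeCo high-content imaging drug screen: Selleck FDA-approved drugs at 10 µM, 24 h in SM medium, 384-well plates, 3 replicates.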

[2] = tested on: Saccharomyces cerevisiae BY4741 SeMeCo community; assay: z-score of prototroph abundance vs DMSO median; higher = larger share of this subpopulation than in DMSO controls; details: 10 µM; 24 h; SM minimal medium; subpopulation (auxotrophy): Prototroph
Summary of the method: (§1)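 Four plasmids, each restoring a single auxotrophy and encoding a distinct fluorescent protein, were carried by a Saccharomyces cerevisiae BY4741 community. After overnight growth to OD600 1.0 and dilution to 0.3, 70 µl per well was grown for 24 h in minimal SM medium on 384-well plates acoustically predosed with library drugs at 10 µM final. Following paraformaldehyde fixation, automated confocal microscopy was used, with single-auxotroph fluorescent strains defining thresholds and autofluorescence correction. Subpopulation abundance was then scored as a z-score against the vehicle-well median.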

[3] = tested on: Saccharomyces cerevisiae BY4741 SeMeCo community; assay: z-score of subpopulation abundance vs DMSO median, subpopulation auxotrophic for M; higher = larger share of this subpopulation than in DMSO controls; details: 10 µM; 24 h; SM minimal medium; subpopulation (auxotrophy): M
Summary of the method: as §1

[4] = tested on: Saccharomyces cerevisiae BY4741 SeMeCo community; assay: z-score of subpopulation abundance vs DMSO median, subpopulation auxotrophic for L; higher = larger share of this subpopulation than in DMSO controls; details: 10 µM; 24 h; SM minimal medium; subpopulation (auxotrophy): L
Summary of the method: as §1

[5] = tested on: Saccharomyces cerevisiae BY4741 SeMeCo community; assay: z-score of subpopulation abundance vs DMSO median, subpopulation auxotrophic for U; higher = larger share of this subpopulation than in DMSO controls; details: 10 µM; 24 h; SM minimal medium; subpopulation (auxotrophy): U
Summary of the method: as §1

[6] = tested on: Saccharomyces cerevisiae BY4741 SeMeCo community; assay: z-score of subpopulation abundance vs DMSO median, subpopulation auxotrophic for H; higher = larger share of this subpopulation than in DMSO controls; details: 10 µM; 24 h; SM minimal medium; subpopulation (auxotrophy): H
Summary of the method: as §1

[7] = tested on: Saccharomyces cerevisiae BY4741 SeMeCo community; assay: z-score of subpopulation abundance vs DMSO median, subpopulation auxotrophic for LU; higher = larger share of this subpopulation than in DMSO controls; details: 10 µM; 24 h; SM minimal medium; subpopulation (auxotrophy): LU
Summary of the method: as §1

[8] = tested on: Saccharomyces cerevisiae BY4741 SeMeCo community; assay: z-score of subpopulation abundance vs DMSO median, subpopulation auxotrophic for LM; higher = larger share of this subpopulation than in DMSO controls; details: 10 µM; 24 h; SM minimal medium; subpopulation (auxotrophy): LM
Summary of the method: as §1

[9] = tested on: Saccharomyces cerevisiae BY4741 SeMeCo community; assay: z-score of subpopulation abundance vs DMSO median, subpopulation auxotrophic for HM; higher = larger share of this subpopulation than in DMSO controls; details: 10 µM; 24 h; SM minimal medium; subpopulation (auxotrophy): HM
Summary of the method: as §1

[10] = tested on: Saccharomyces cerevisiae BY4741 SeMeCo community; assay: z-score of subpopulation abundance vs DMSO median, subpopulation auxotrophic for HU; higher = larger share of this subpopulation than in DMSO controls; details: 10 µM; 24 h; SM minimal medium; subpopulation (auxotrophy): HU
Summary of the method: as §1

[11] = tested on: Saccharomyces cerevisiae BY4741 SeMeCo community; assay: z-score of subpopulation abundance vs DMSO median, subpopulation auxotrophic for UM; higher = larger share of this subpopulation than in DMSO controls; details: 10 µM; 24 h; SM minimal medium; subpopulation (auxotrophy): UM
Summary of the method: as §1

[12] = tested on: Saccharomyces cerevisiae BY4741 SeMeCo community; assay: z-score of subpopulation abundance vs DMSO median, subpopulation auxotrophic for HLU; higher = larger share of this subpopulation than in DMSO controls; details: 10 µM; 24 h; SM minimal medium; subpopulation (auxotrophy): HLU
Summary of the method: as §1

[13] = tested on: Saccharomyces cerevisiae BY4741 SeMeCo community; assay: z-score of subpopulation abundance vs DMSO median, subpopulation auxotrophic for HLM; higher = larger share of this subpopulation than in DMSO controls; details: 10 µM; 24 h; SM minimal medium; subpopulation (auxotrophy): HLM
Summary of the method: as §1

[14] = tested on: Saccharomyces cerevisiae BY4741 SeMeCo community; assay: z-score of subpopulation abundance vs DMSO median, subpopulation auxotrophic for HUM; higher = larger share of this subpopulation than in DMSO controls; details: 10 µM; 24 h; SM minimal medium; subpopulation (auxotrophy): HUM
Summary of the method: as §1

[15] = tested on: Saccharomyces cerevisiae BY4741 SeMeCo community; assay: z-score of subpopulation abundance vs DMSO median, subpopulation auxotrophic for LUM; higher = larger share of this subpopulation than in DMSO controls; details: 10 µM; 24 h; SM minimal medium; subpopulation (auxotrophy): LUM
Summary of the method: as §1

[16] = tested on: Saccharomyces cerevisiae BY4741 SeMeCo community; assay: z-score of subpopulation abundance vs DMSO median, subpopulation auxotrophic for HLUM; higher = larger share of this subpopulation than in DMSO controls; details: 10 µM; 24 h; SM minimal medium; subpopulation (auxotrophy): HLUM
Summary of the method: as §1

[17] = tested on: Saccharomyces cerevisiae BY4741 SeMeCo community; assay: z-score of subpopulation abundance vs DMSO median, subpopulation auxotrophic for HL; higher = larger share of this subpopulation than in DMSO controls; details: 10 µM; 24 h; SM minimal medium; subpopulation (auxotrophy): HL
Summary of the method: as §1

| Compound | mean cell size [1] | z-score of prototroph abundance [2] | z-score of subpopulation abundance [3] | z-score of subpopulation abundance [4] | z-score of subpopulation abundance [5] | z-score of subpopulation abundance [6] | z-score of subpopulation abundance [7] | z-score of subpopulation abundance [8] | z-score of subpopulation abundance [9] | z-score of subpopulation abundance [10] | z-score of subpopulation abundance [11] | z-score of subpopulation abundance [12] | z-score of subpopulation abundance [13] | z-score of subpopulation abundance [14] | z-score of subpopulation abundance [15] | z-score of subpopulation abundance [16] | z-score of subpopulation abundance [17] |
| --- | --- | --- | --- | --- | --- | --- | --- | --- | --- | --- | --- | --- | --- | --- | --- | --- | --- |
| COC(=O)C1=C(C)NC(C)=C(C(=O)OCCN(C)Cc2ccccc2)C1c1cccc([N+](=O)[O-])c1 (configuration not stated) [Nicardipine HCl] | 12.4 ± 0.28 | -0.59 | 1.01 | 0.97 | -0.42 | 0.19 | 0.72 | 1.01 | 0.65 | 0 | 0.26 | 0.11 | -0.22 | 0.62 | -0.01 | -0.44 |  |
| COc1cc(NC(C)CCCN)c2ncccc2c1 (configuration not stated) [Primaquine Diphosphate] | 12.6 ± 0.24 | 0.58 | 1.17 | -0.56 | -1.22 | 0.32 | -1.15 | 0.09 | 0.98 | -1.2 | -0.88 | -0.39 | 0.32 | -1.39 | -0.75 | -0.49 | -0.43 |
| Nc1ccc(C(=O)O)c(O)c1 [4-Aminosalicylic acid] | 12 ± 0.19 | 2.23 | 1.33 | 0.78 | -3.36 | -0.01 | -3.37 | 0.62 | 0.06 | -3.39 | -2.19 | -0.27 | -0.9 | -1.3 | -1.15 | -0.18 | 0.08 |
| Cc1cc(C)nc(NS(=O)(=O)c2ccc(N)cc2)n1 [Sulfamethazine Sodium Salt] | 12.28 ± 0.095 | 0.49 | -1.42 | 0.3 | -0.43 | 0.36 | -0.11 | -0.63 | -0.79 | 0.05 | -0.8 | -0.28 | -0.15 | -0.93 | -0.01 | 0.81 |  |
| Nc1cc(C(Cl)=C(Cl)Cl)c(S(N)(=O)=O)cc1S(N)(=O)=O [Clorsulon] | 12.46 ± 0.016 | -0.96 | -0.33 | 0.16 | 0.03 | 0.76 | 0.95 | -0.35 | 0.02 | 0.32 | 0.16 | 0.22 | 0.02 | 0.92 | 1.09 | 0.24 | 0.48 |
| CCN(CC)C(=O)[C@@]1(c2ccccc2)C[C@H]1CN [Levomilnacipran Hydrochloride] | 12.1 ± 0.27 | -0.02 | -0.27 | -1.78 | 1.27 | -0.22 | -0.02 | -1.21 | -0.69 | 1.07 | 0.93 | -0.95 | -1.07 | -0.17 | -0.59 | -0.66 | -0.6 |
| COc1ccc(C[C@H](N)C(=O)N[C@H]2[C@@H](O)[C@H](n3cnc4c(N(C)C)ncnc43)O[C@@H]2CO)cc1 [Puromycin 2HCl] | 12.5 ± 0.13 | -0.54 | 0.81 | -0.61 | 0.92 | -0.66 | -0.06 | -0.47 | 0 | 0.15 | 1.61 | -0.44 | -0.12 | 0.39 | -0.39 | -0.22 | -0.16 |
